Laboratory results as given in PubChem BioAssay (NCATS).
Unmarked numbers belong to inactive results. How the calls were made is not given here.

Tested on: HIV-1 nucleocapsid protein NCp7 (binding to TG oligonucleotide)
Experiment: HIV Nucleocapsid (AID 346);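 further: potency is for inhibitors that block NC binding and lower polarization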
Settings: HIV-1 NC / fluorescein-TGTGTGTG probe, fluorescence polarization
Summary of the method: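 NCp7 100 nM + fluorescein TG4xF 10 nM; Hepes pH 7.5/250mM NaCl/1uM ZnCl2/0.004% PEG 20000; 1 hr RT; FP, 45 s exposure; oligo-only wells as negative control.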
Potency means the concentration at half of the fitted maximal effect.

Row | SMILES | Potency
1 | Cc1cnc(CNc2ncnc3ccc(-c4ccc(C(=O)N(C)C)cc4)cc23)cn1 | > 20 µM
2 | COc1ccc(-c2nc3cnc(N4CCNCC4)nc3n(-c3ccc(OC)cc3)c2=O)cc1 | > 20 µM
3 | O=C(c1cnccn1)N1CCC[C@@]2(CCN(Cc3cc(C(F)(F)F)cc(C(F)(F)F)c3)C2)C1 | > 20 µM
4 | O=C(c1cccc(F)c1)N1CCC[C@@]2(CCN(Cc3ccccc3)C2)C1 | > 20 µM
5 | O=C(Nc1cccc(F)c1)N1CCC2(CC1)CCN(C(=O)c1ccncc1)CC2 | > 20 µM
6 | CN1CCN(c2nc(-c3cccc(C#N)c3)nc3ccccc23)CC1 | > 20 µM
7 | c1nc(NC2CC2)c2cc(-c3ccoc3)ccc2n1 | > 20 µM
8 | Cc1cnc(CNc2ncncc2-c2ccccc2Cl)cn1 | > 20 µM
